Data on 21 compounds can be found in PubChem BioAssay (NCATS).

Results filed as inconclusive are left out. Calls of active or inactive are those of the source. The call rests on the fitted dose curve; in most records, active means well fitted curve in the direction sought with a large enough effect; inconclusive means small, poorly fitted or top-dose-only effect, or another doubt; inactive means no such curve, though single readings can be large; an effect the other way counts as inactive or inconclusive.
Further: nearly all actives have a fitted effect of over 70% in size.

Ubiquitin carboxyl-terminal hydrolase 2 (Homo sapiens), sequence (O75604 whole entry, looked up): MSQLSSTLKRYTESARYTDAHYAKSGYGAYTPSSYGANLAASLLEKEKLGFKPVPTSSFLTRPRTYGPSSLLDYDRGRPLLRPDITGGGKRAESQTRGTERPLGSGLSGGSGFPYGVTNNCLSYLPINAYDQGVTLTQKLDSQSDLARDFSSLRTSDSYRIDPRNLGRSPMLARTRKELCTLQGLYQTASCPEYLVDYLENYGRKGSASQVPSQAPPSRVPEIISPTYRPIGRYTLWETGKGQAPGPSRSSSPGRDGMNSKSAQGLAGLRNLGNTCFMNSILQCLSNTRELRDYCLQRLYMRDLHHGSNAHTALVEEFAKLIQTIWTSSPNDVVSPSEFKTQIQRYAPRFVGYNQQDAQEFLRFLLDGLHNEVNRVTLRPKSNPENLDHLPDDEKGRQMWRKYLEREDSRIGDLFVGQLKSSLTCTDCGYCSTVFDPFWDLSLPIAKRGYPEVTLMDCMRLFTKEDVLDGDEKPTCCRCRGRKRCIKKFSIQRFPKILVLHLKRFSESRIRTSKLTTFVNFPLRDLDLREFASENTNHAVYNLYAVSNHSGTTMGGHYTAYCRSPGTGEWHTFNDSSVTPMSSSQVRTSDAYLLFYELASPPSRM

Test system in one experiment: not listed separately
Put plainly: qHTS for Inhibitors of Ubiquitin-specific Protease USP2a Using CHOP2 as the Reporter: Cytotox Assay (AID 652170).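 Further: HCT116 human colon cancer cells at 600 per well; plate controls were DMSO-treated cells for no effect and wells without cells for full effect.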 To be noted: HCT116 viability, CellTiter-Glo luminescence, 72 h; series mostly up to 46.1 µM; activity change, negative = cytotoxicity: at the top concentration. An outline of the steps: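 Cytotoxicity read as ATP luminescence (CellTiter-Glo) after 72 hr compound treatment at 37 deg C. Cells: HCT116, 600/well in DMEM plus 10% FBS. Normalization between DMSO-treated cells and cell-free wells.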
Background: qHTS replaces the single test concentration by a dilution series.
Take `Cc1ccc(-c2cc(C(=O)Nc3ccc(S(C)(=O)=O)cc3)c3ccccc3n2)cc1C`: the “activity change, negative = cytotoxicity” value is 13.4% (inactive).
Still for that read-out and setting: the figure for `Cc1ccc(C(=O)Nc2ccc(S(=O)(=O)Nc3nccs3)cc2)cc1C` is 4.66% (inactive); for `Cc1ccc(-c2csc(Nc3ccc(S(=O)(=O)Nc4nccs4)cc3)n2)cc1C` it is 17.5% (inactive); for `CCCc1ccc(C(=O)Nc2ccc(S(=O)(=O)Nc3nccs3)cc2)cc1` it is 2.64% (inactive).
Same read-out and setting: the figure for `O=C(C[C@H]1CC[C@@H](C(=O)Nc2ccc(S(=O)(=O)Nc3nccs3)cc2)C1)c1ccccc1` is 4.44% (inactive).
Same read-out and setting: the figure for `CCCCC1CCC(C(=O)Nc2ccc(S(=O)(=O)Nc3nccs3)cc2)CC1` (centres undefined) is -15.1% (inactive); for `Cc1ccc(-c2cc(C(=O)Nc3ccc(S(=O)(=O)Nc4ccccn4)cc3)c3ccccc3n2)cc1C` it is 3.37% (inactive); for `Cc1ccc(S(=O)(=O)Nc2cnccc2C(=O)Nc2ccc(-c3nn[nH]n3)cc2)cc1` it is -4.7% (inactive).

In a further experiment the target is Ubiquitin carboxyl-terminal hydrolase 2 (Homo sapiens) (UniProt O75604). Put plainly: qHTS for Inhibitors of Ubiquitin-specific Protease USP2a Using CHOP2 as the Reporter: K484 Substrate (AID 652173).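 Further: cleavage of internally quenched K48 di-ubiquitin substrate measured as rising fluorescence over time; potency means the concentration at half of the fitted maximal effect.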 The settings on record: USP2 cleavage of DiUb K48 IQF substrate, fluorescence; series mostly up to 57.5 µM; activity change, negative = inhibition: at the top concentration. The method in brief:
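Kinetic fluorescence (Ex 525/Em 598) tracked cleavage of an internally quenched K48 di-ubiquitin substrate, added as a 100 nM solution. The enzyme was added as a 5 nM USP2 solution before compound pinning, with no-enzyme controls. Buffer: Tris pH 8, beta-mercaptoethanol, CHAPS.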
As for `O=C(Nc1nc(-c2ccccc2)cs1)c1ccncc1NS(=O)(=O)c1ccc2ccccc2c1`, the Potency was 1.37 µM (active).
`Cc1ccc(-c2cc(C(=O)Nc3ccc(S(C)(=O)=O)cc3)c3ccccc3n2)cc1C`: the Potency was 6.85 µM (active).
With `Cc1ccc(C(=O)Nc2ccc(S(=O)(=O)Nc3nccs3)cc2)cc1C`, the Potency is 24.3 µM (active).
For the compound `Cc1ccc(-c2csc(Nc3ccc(S(=O)(=O)Nc4nccs4)cc3)n2)cc1C`, the Potency is 4.32 µM (active).
With `Cc1ccc(S(=O)(=O)Nc2cnccc2C(=O)Nc2nc(-c3cc4ccccc4o3)cs2)cc1`, the Potency was 1.93 µM (active).
Turning to `CCCc1ccc(C(=O)Nc2ccc(S(=O)(=O)Nc3nccs3)cc2)cc1`, the Potency is 21.7 µM (active).
Same read-out and setting: the figure for `Cc1ccc(-c2cc(C(=O)Nc3ccc(C(N)=O)cc3)c3ccccc3n2)cc1C` is 21.7 µM (active).
The same measure, in the same setting: the figure for `COc1ccc(-c2csc(NC(=O)c3ccncc3NS(=O)(=O)c3ccc(C)cc3)n2)cc1` is 2.17 µM (active); for `O=C(C[C@H]1CC[C@@H](C(=O)Nc2ccc(S(=O)(=O)Nc3nccs3)cc2)C1)c1ccccc1` it is 19.3 µM (active); for `Cc1ccc(-c2cc(C(=O)Nc3ccc(C#N)cc3)c3ccccc3n2)cc1C` it is 12.2 µM (active).
The same measure, in the same setting: the figure for `CCCCC1CCC(C(=O)Nc2ccc(S(=O)(=O)Nc3nccs3)cc2)CC1` (centres undefined) is 4.85 µM (active); for `COc1cccc(-c2csc(NC(=O)c3ccncc3NS(=O)(=O)c3ccc(C)cc3)n2)c1` it is 1.72 µM (active).
Take `Cc1ccc(-c2cc(C(=O)Nc3ccc(S(=O)(=O)Nc4ccccn4)cc3)c3ccccc3n2)cc1C`: the Potency is 4.32 µM (active).
The same measure, in the same setting: to `Cc1ccc(-c2cc(C(=O)Nc3cccc(S(N)(=O)=O)c3)c3ccccc3n2)cc1C` belongs 5.44 µM (active).
With `Cc1ccc(S(=O)(=O)Nc2cnccc2C(=O)Nc2nc(-c3ccccc3F)cs2)cc1`, the Potency was 2.17 µM (active).
For `Cc1ccc(S(=O)(=O)Nc2cnccc2C(=O)Nc2ccc(-c3nn[nH]n3)cc2)cc1`, the Potency was 8.63 µM (active).
Take `Cc1ccc(S(=O)(=O)Nc2cnccc2C(=O)Nc2nc(-c3ccc(C)c(C)c3)cs2)cc1`: the Potency is 2.73 µM (active).
With `O=C(Nc1nc(-c2ccccc2)cs1)c1ccncc1NS(=O)(=O)c1ccc2c(c1)CCC2`, the Potency was 1.93 µM (active).
Turning to `Cc1cccc(S(=O)(=O)Nc2cnccc2C(=O)Nc2nc(-c3ccccc3)cs2)c1`, the Potency is 2.73 µM (active).
Same read-out and setting: to `Cc1ccc(S(=O)(=O)Nc2ccc(C(=O)Nc3nc(-c4ccccc4)cs3)cc2Cl)cc1` belongs 2.17 µM (active).
Same read-out and setting: to `Cc1ccc(S(=O)(=O)Nc2cnccc2C(=O)Nc2nc(-c3ccco3)cs2)cc1` belongs 4.32 µM (active).
